This passage reports Potency results from PubChem BioAssay (NCATS).

Values joined by “and” are separate entries in the source; they are usually repeats but may differ in a detail not shown here. Equal values may be shown once. Inconclusive results are not listed. Active and inactive are the calls of the source. The call rests on the fitted dose curve; in most records, active means well fitted inhibition curve with a large enough effect; inconclusive means small, poorly fitted or top-dose-only effect; inactive means flat fitted curve, though single readings scatter.

Test in all cases: qHTS profiling for inhibitors of Plasmodium falciparum proliferation (AID 504749); further: nearly all actives have a fitted effect of over 60% in size
What all share (settings): P. falciparum in erythrocytes, SYBR Green DNA, 72 h; series mostly up to 28.7 µM
A general note: Quantitative high-throughput screening tests each substance at several concentrations.

One assay relates to CP291. In outline: (§1)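 SYBR Green fluorescence (ex 485 nm, em 535 nm) reports parasite DNA after 72 h compound exposure of infected red cells at 0.3% parasitemia, 2.5% hematocrit; signal normalized to 0.29 uM artemisinin and vehicle wells.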
The next assay has as its system CP297. The essentials:
as §1

In a further assay the test system is CP305. In outline:
as §1

The next assay has as its system CP315. In outline: as §1
Another assay deals with CP325. The essentials:
as §1

For the next assay, the system named is CP329. The essentials: as §1
The subject of another assay is CP335. The essentials: as §1
For a further assay, the system named is DFO2036. The essentials:
as §1

A further assay concerns DIV14. The essentials:
as §1

In another assay the test system is DIV17. In outline:
as §1

For another assay, the system named is DIV30. In outline:
as §1

A further assay concerns Dd2. In outline:
as §1

Another assay relates to ECU. The essentials:
as §1

The test system of another assay is FAB9. The essentials:
as §1

The next assay has as its system GB4. The essentials:
as §1

For a further assay, the system named is HB3. The essentials: as §1
In another assay the test system is ICS. In outline:
as §1

A further assay concerns JCK. The essentials:
as §1

In another assay the test system is N140. The essentials: as §1
The next assay concerns P93_24. In outline: as §1
Potency means the concentration at half of the fitted maximal effect.

For `CC(C)C(Br)C(=O)NC(N)=O` (centres undefined), the Potency entry with CP291, in the assay on CP297, in the assay with CP305, in the assay with CP315, in the assay on CP325 and with CP329 was “inactive” in each case. The Potency entry in the assay with CP335, in the assay with DFO2036, in the assay with DIV14, in the assay with DIV17, in the assay with DIV30 and in the assay with Dd2 was “inactive” throughout. In addition, the Potency entry with ECU, in the assay on FAB9, in the assay with GB4, in the assay with HB3, in the assay on ICS and with JCK was “inactive” throughout. The Potency entry in the assay with N140 and in the assay with P93_24 was “inactive” each time.

In the case of `CC[n+]1c(-c2ccccc2)c2cc(N)ccc2c2ccc(N)cc21`, the Potency is 151 nM (active) and 601 nM (active) with CP291; 169 nM (active) and 478 nM (active) in the assay with CP297; 84.9 nM (active) and 379 nM (active) with CP305; 478 nM (active) and 1.69 µM (active) with CP315; 95.3 nM (active) and 379 nM (active) in the assay with CP325; 107 nM (active) and 426 nM (active) in the assay with CP329. Further, the Potency was 84.9 nM (active) and 239 nM (active) in the assay with CP335; 89.1 nM (active) and 251 nM (active) with DFO2036; 53.6 nM (active) and 107 nM (active) with DIV14; 53.6 nM (active) and 151 nM (active) in the assay with DIV17; 426 nM (active) and 1.9 µM (active) in the assay with DIV30; 20 nM (active) and 100 nM (active) in the assay with Dd2. The Potency with ECU is 141 nM (active) and 447 nM (active); with FAB9 it was 79.4 nM (active) and 89.1 nM (active); in the assay on GB4, 75.7 nM (active) and 169 nM (active); in the assay with HB3, 126 nM (active) and 316 nM (active); with ICS it was 44.7 nM (active) and 126 nM (active); with JCK, 79.4 nM (active) and 282 nM (active). Also, the Potency in the assay on N140 was 141 nM (active) and 316 nM (active); in the assay with P93_24, 63.1 nM (active) and 158 nM (active).

Regarding `CCN(CC)C(C)C(=O)c1ccccc1` (centres undefined), the Potency result in the assay on CP291, in the assay on CP297, in the assay with CP305, in the assay on CP315, in the assay on CP325 and in the assay with CP329 was “inactive” in each case. The Potency result in the assay with CP335, in the assay with DFO2036, with DIV14, with DIV17, in the assay on DIV30 and in the assay with Dd2 was “inactive” throughout. Moreover, the Potency entry with ECU, with FAB9, in the assay with GB4, in the assay with HB3, with ICS and in the assay on JCK was “inactive” throughout. Further, the Potency result in the assay on N140 and in the assay with P93_24 was “inactive” in each case.

With `COP(=O)(OC)OC=C(Cl)Cl`, the Potency entry in the assay with CP291, in the assay on CP297, in the assay on CP305, with CP315, with CP325 and in the assay on CP329 was “inactive” in each case. The Potency entry in the assay on CP335, with DFO2036, in the assay with DIV14, with DIV17, in the assay with DIV30 and in the assay with Dd2 was “inactive” in each case. Besides, the Potency entry with ECU, in the assay on FAB9, in the assay with GB4, with HB3, in the assay on JCK and in the assay on N140 was “inactive” in each case. For the same compound, the Potency entry with P93_24 was “inactive”.

With `CCCCCCCCCCCC[N+](C)(C)CCOc1ccccc1`, the Potency was 8.49 µM (active) in the assay on CP291; 13.5 µM (active) with CP297; 8.49 µM (active) with CP305; 15.1 µM (active) in the assay on CP315; 9.53 µM (active) with CP325; 13.5 µM (active) in the assay on CP329. Also, the Potency was 6.01 µM (active) in the assay with CP335; 5.01 µM (active) in the assay with DFO2036; 5.36 µM (active) in the assay with DIV14; 8.49 µM (active) with DIV17; 13.5 µM (active) in the assay with DIV30; 3.55 µM (active) in the assay on Dd2. Besides, the Potency in the assay on ECU was 5.01 µM (active); in the assay with FAB9, 7.94 µM (active); in the assay with GB4, 5.36 µM (active); in the assay with HB3, 6.31 µM (active); in the assay with ICS, 2.24 µM (active); in the assay with JCK it was 12.6 µM (active). The Potency in the assay on N140 is 7.94 µM (active); in the assay on P93_24, 4.47 µM (active).

As for `CCC1(CC)C(=O)NC(=O)NC1=O`, the Potency entry with CP291, in the assay with CP297, in the assay with CP305, in the assay with CP315, in the assay with CP325 and in the assay on CP329 was “inactive” in each case. Moreover, the Potency result in the assay with CP335, in the assay on DFO2036, with DIV14, with DIV17, in the assay with DIV30 and in the assay with Dd2 was “inactive” in each case. Besides, the Potency result with ECU, in the assay on FAB9, in the assay on GB4, with HB3, in the assay with ICS and with JCK was “inactive” in each case. For the same compound, the Potency entry in the assay with N140 and with P93_24 was “inactive” throughout.

`CCNc1nc(Cl)nc(NCC)n1`: the Potency entry in the assay on CP291, with CP297, in the assay on CP305, with CP315, in the assay with CP325 and in the assay on CP329 was “inactive” each time. The Potency result with CP335, with DFO2036, in the assay with DIV14, with DIV17, in the assay on DIV30 and in the assay with Dd2 was “inactive” each time. Moreover, the Potency result in the assay on ECU, in the assay on FAB9, with GB4, in the assay with HB3, in the assay with ICS and with JCK was “inactive” throughout. Also, the Potency entry with N140 and in the assay on P93_24 was “inactive” in each case.

In the case of `CCCCCCCCC(=O)NCc1ccc(O)c(OC)c1`, the Potency result with CP291, in the assay with CP297, in the assay on CP305, in the assay with CP315, in the assay with CP325 and in the assay on CP329 was “inactive” in each case. Besides, the Potency result with CP335, in the assay with DFO2036, with DIV14, in the assay on DIV17, with DIV30 and in the assay on Dd2 was “inactive” in each case. Besides, the Potency result with ECU, with FAB9, with GB4, in the assay with HB3, with ICS and in the assay with JCK was “inactive” throughout. The Potency entry in the assay on N140 and in the assay with P93_24 was “inactive” throughout.

As for `C[C@H]1C(=O)O[C@@H]2CCN3CC=C(COC(=O)[C@](C)(O)[C@]1(C)O)[C@H]23`, the Potency entry in the assay on CP291, in the assay on CP297, with CP305, with CP315, with CP325 and in the assay with CP329 was “inactive” each time. Further, the Potency result in the assay on CP335, with DFO2036, in the assay on DIV14, in the assay on DIV17, in the assay on DIV30 and with Dd2 was “inactive” in each case. For the same compound, the Potency entry in the assay on ECU, in the assay with FAB9, in the assay on GB4, in the assay with HB3, with ICS and with JCK was “inactive” each time. Besides, the Potency result in the assay with N140 and in the assay with P93_24 was “inactive” each time.

Consider `NC(=O)OCCCc1ccccc1`, for which the Potency result with CP291, in the assay on CP297, in the assay on CP305, in the assay on CP315, in the assay on CP325 and in the assay with CP329 was “inactive” in each case. The Potency entry in the assay on CP335, with DFO2036, in the assay with DIV14, in the assay with DIV17, in the assay on DIV30 and with Dd2 was “inactive” in each case. The Potency entry in the assay on ECU, in the assay on FAB9, in the assay with GB4, in the assay on HB3, in the assay on ICS and in the assay on JCK was “inactive” throughout. In addition, the Potency result in the assay on N140 and in the assay with P93_24 was “inactive” each time.

Consider `C[C@]12CC[C@H]3[C@@H](CC=C4C[C@@H](O)CC[C@@]43C)[C@@H]1CC[C@@H]2O`, for which the Potency result with CP291, in the assay on CP297, in the assay with CP305, in the assay with CP315, in the assay on CP325 and with CP329 was “inactive” each time. The Potency result in the assay on CP335, in the assay on DFO2036, in the assay on DIV14, with DIV17, in the assay on DIV30 and in the assay on Dd2 was “inactive” each time. The Potency result with ECU, in the assay with FAB9, with GB4, in the assay on HB3, in the assay with ICS and with JCK was “inactive” each time. The Potency entry in the assay on N140 and with P93_24 was “inactive” throughout.
